Results on 20 molecules are retold here after PubChem BioAssay (NCATS).

The structures appear in SMILES notation. Inconclusive results are not listed. Activity calls are given as the source filed them. The call rests on the fitted dose curve; in most records, active means well fitted cell-killing curve with a large enough effect; inconclusive means small, poorly fitted or top-dose-only effect, or effect the other way; inactive means flat fitted curve, though single readings scatter.
On the % scale 0 is the no-effect control and ±100 the full control effect.

The nature of the test: MultiTox-Fluor Cytotoxicity Assay - LYMP1-002 - Live Cells (AID 955). Conditions: LYMP1-002 lymphoblastoid live-cell protease fluorescence viability; series mostly up to 46.1 µM; viability change, negative = cytotoxic: at the top concentration. The text has this: NIH Chemical Genomics Center [NCGC]
NIH Molecular Libraries Screening Centers Network [MLSCN]
National Institutes of Environmental Health Sciences [NIEHS]
National Toxicology Program [NTP]
We have developed a 1536-well cell-based assay for quantitative high throughput screening (qHTS) against a number of cell lines to determine in vitro cytotoxicity of small molecules. This particular assay uses a human lymphoblastoid cell line (LYMP1-002) purchased from Coriell Institute.
NCGC Assay Protocol Summary:
The MultiTox-Fluor Cytotoxicity Assay (Promega) is a homogeneous method to simultaneously measure the relative number of live and dead cells in culture by detecting changes in cell membrane integrity. There are two fluorogenic peptide substrates in the assay reagent. Viable cells are determined when the cell-permeant substrate (GF-AFC) enters the cell and is cleaved by protease from live cells resulting in liberated fluorophore. This live-cell protease activity restricted to viable cells is proportional to cell number. The dead cells are determined by using fluorogenic cell-impermeant peptide substrate (bis-AAF-R110) which cleaved by dead cell proteases leaking from damaged cell membrane.
Using the MultiTox-Fluor Cytotoxicity Assay, the relative number of live cells was measured in the lymphoblastoid cell line with complete culture medium following compound treatment for 16 hours. The assay was performed in opaque black Kalypsys 1536-well plates. In the screen, tetraoctylammonium bromide was used as positive control. Library compounds were measured for their ability to cause acute toxicity in the cell line, as reflected by a decrease in live cell protease activity, in a concentration-dependent manner. […] AC50 values were determined from concentration-response data modeled with the standard Hill equation.
qHTS protocol for MultiTox-Fluor Cytotoxicity assay
[Step] [Parameter] [Value] [Description]
1. Reagent; 5 uL; 2500 lymphoblastoid cells/well
2. Time; 5 hr; 37 C incubation
4. Controls; 23 nL; Tetraoctylammonium bromide 6.4pM to 92 uM
5. Time; 16 hr; 37 C incubation
6. Reagent; 5 uL; MuliTox-Fluor Assay reagent
7. Time; 60 min; Room Temperature
8. Detection; live-cell fluorescence (Ex/Em=405/510); EnVision plate reader
Keywords: cell viability, cytotoxicity, lymphoblastoid cell line, fluorescence, NTPHTS, NTPHTS_NCGC, NIEHS, EPA, DSSTox, MLSMR, MLSCN, NIH Roadmap, qHTS, NCGC
In the case of `Cc1ccc(-c2cc(C(F)(F)F)nn2-c2ccc(S(N)(=O)=O)cc2)cc1`, the “viability change, negative = cytotoxic” value was -3.95% (inactive).
In the case of `COc1ccc2[nH]cc(CCNC(C)=O)c2c1`, the call was inactive.
Consider `Cc1cn([C@H]2C[C@H](N=[N+]=[N-])[C@@H](CO)O2)c(=O)[nH]c1=O`, for which the “viability change, negative = cytotoxic” value was -7.38% (inactive).
The same measure, in the same setting: to `Nc1c2c(nc3ccccc13)CCCC2` belongs -17.8% (inactive).
For `CCC1(c2ccccc2)C(=O)NCNC1=O`, the “viability change, negative = cytotoxic” value is 8.71% (inactive).
With `NS(=O)(=O)c1cc2c(cc1Cl)NCNS2(=O)=O`, the “viability change, negative = cytotoxic” value is -8% (inactive).
For the molecule `Cn1c(=O)c2[nH]cnc2n(C)c1=O`, the “viability change, negative = cytotoxic” value was -6.29% (inactive).
For the molecule `Cc1cn([C@H]2C=C[C@@H](CO)O2)c(=O)[nH]c1=O`, the result was inactive.
On to `N[C@@H](Cc1c[nH]c2ccc(O)cc12)C(=O)O`, for which the “viability change, negative = cytotoxic” value was 13.5% (inactive).
On to `Cn1c(=O)c2c(ncn2C)n(C)c1=O`, for which the “viability change, negative = cytotoxic” value was -1.52% (inactive).
Still for that read-out and setting: to `CC(COc1ccccc1)N(CCCl)Cc1ccccc1` (stereo not given) belongs -8.6% (inactive).
On to `Nc1ccn([C@H]2CC[C@@H](CO)O2)c(=O)n1`, for which the “viability change, negative = cytotoxic” value is -7.09% (inactive).
Turning to `NCCS(=O)(=O)O`, the “viability change, negative = cytotoxic” value is 7.79% (inactive).
Same read-out and setting: to `CC(C)NCC(O)c1ccc(O)c(O)c1` (stereo not given) belongs 7.18% (inactive); to `COc1ccc(CCN(C)CCCC(C#N)(c2ccc(OC)c(OC)c2)C(C)C)cc1OC` (stereo not given), -14.3% (inactive).
Regarding `Clc1ccc(C(c2ccccc2Cl)C(Cl)Cl)cc1` (stereo not given), the “viability change, negative = cytotoxic” value was 5.81% (inactive).
Take `COc1ccc2c(c1)c(CC(=O)O)c(C)n2C(=O)c1ccc(Cl)cc1`: the “viability change, negative = cytotoxic” value was 4.31% (inactive).
On to `O=c1[nH]cc(F)c(=O)[nH]1`, for which the “viability change, negative = cytotoxic” value was -8.73% (inactive).
Turning to `O=c1c(-c2ccc(O)cc2)coc2cc(O)cc(O)c12`, the “viability change, negative = cytotoxic” value is -16.7% (inactive).
Turning to `CC(C)C(=O)Nc1ccc([N+](=O)[O-])c(C(F)(F)F)c1`, the “viability change, negative = cytotoxic” value is -3.53% (inactive).
